SMN2 splice enh – increases expression of the SMN2 splice variant. HEK293 SMN2-luciferase splicing reporter, luminescence, 30-36 h. Potency, µM (top dose mostly 46.1 µM), for inactives: at the top dose activity change, positive = activation, hits mostly activators. 210,000 tested, 2.8% active. AID 1458; note: % of control where 0% means no effect; nearly all actives have a fitted effect of over 55% in size
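HEK293 cells carry an SMN2 […]–luciferase reporter in which exon 7 inclusion puts luciferase in frame. Cells were plated 10-12 h before compound addition, then incubated 30-36 h at 37C. ONE-Glo luminescence was read; sodium butyrate at 4.5 mM final served as control.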
FLuc modulator – counter-screen for miR-21 project: firefly luciferase inhibitors or activators | P08659 | purified FLuc, Km substrates, luminescence inhibition | AID 588342 | Potency, µM (series often up to 57.5 µM), for the others: top-dose activity change, negative = inhibition, usual class: inhibitors | 360,000 tested, 6.9% active;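 note: plate controls were vehicle for no effect and reference inhibitor for full effect; nearly all actives have a fitted effect of over 55% in size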
Target sequence (P08659 whole entry, looked up): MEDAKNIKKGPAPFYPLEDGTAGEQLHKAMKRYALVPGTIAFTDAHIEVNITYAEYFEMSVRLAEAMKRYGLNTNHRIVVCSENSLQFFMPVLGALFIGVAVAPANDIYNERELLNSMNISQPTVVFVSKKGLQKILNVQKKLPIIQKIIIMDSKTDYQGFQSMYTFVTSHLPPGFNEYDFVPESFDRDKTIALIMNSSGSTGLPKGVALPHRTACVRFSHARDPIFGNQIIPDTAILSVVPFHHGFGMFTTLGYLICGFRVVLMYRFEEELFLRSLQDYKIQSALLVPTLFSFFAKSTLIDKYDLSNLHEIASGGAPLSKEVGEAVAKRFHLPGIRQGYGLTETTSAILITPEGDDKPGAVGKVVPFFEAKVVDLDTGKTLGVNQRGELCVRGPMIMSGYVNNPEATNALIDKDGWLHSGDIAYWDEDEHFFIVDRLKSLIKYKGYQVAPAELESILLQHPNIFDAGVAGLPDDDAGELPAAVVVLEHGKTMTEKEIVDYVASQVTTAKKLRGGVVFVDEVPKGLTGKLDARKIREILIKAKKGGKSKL
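Purified P. pyralis luciferase (10nM final) with 10uM D-luciferin and 10uM ATP (Km levels) in 50mM Tris acetate pH 7.5, 10mM Mg acetate, 0.01% Tween-20, 0.05% BSA; qHTS 6-point titration, ~60 µM downward; luminescence read.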
KinaseGlo FLuc – blocks Kinase-Glo luciferase, a counter-screen artifact; Kinase-Glo luciferase, ATP luminescence, 8 min; AID 1379; Q27757; 200,000 tested, 0.28% active; Potency, µM (highest dose often 38.3 µM), inactives show at the top dose activity change, negative = inhibition, most hits filed as inhibitors; note: % is set by controls: 0 for no effect and ±100 for the full control effect; nearly all actives have a fitted effect of over 60% in size
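Kinase-Glo luciferase light output from ATP and luciferin was measured with 10 uM ATP, within the enzyme's linear range. Buffer: 50 mM imidazole pH 7.2, 50 mM KCl, 7 mM MgCl2, 0.01% Tween 20, 0.05% BSA; luminescence read after 8 min at ambient temperature.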
ELG1 genotox – genotoxicity induction in ELG1-luciferase HEK293T cells; HEK293T ELG1-luciferase reporter, luminescence, 16 h; Potency, µM (doses to about 46 µM), for the others: top-dose activity change, positive = activation, most hits filed as activators; 330,000 tested, 1.3% active; AID 504466; note: % of control where 0% means no effect; nearly all actives have a fitted effect of over 60% in size
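Reporter readout depends on ELG1 protein level, which increases with genetic stress. After 16 hr compound exposure at 37 °C, luciferase activity was quantified using ONE-Glo.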
NPC1 prom act – activates the NPC1 promoter | Huh7 NPC1 promoter luciferase reporter, 24 h | Potency, µM (series often up to 9.22 µM), without a hit: at the top dose activation, usual class: activators | 320,000 tested, 2.4% active | AID 485313; note: % of control where 0% means no effect; nearly all actives have a fitted effect of over 60% in size
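Huh7 cells stably carrying NPC1 promoter–luciferase, plated in Opti-MEM with 10% FBS for 2 h, were exposed to compound in DMSO for 24 h at 37 °C; luciferase reagent was added for 10 min and luminescence read.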
Rab9 promoter act – activates the Rab9 promoter. Huh7 Rab9 promoter-luciferase reporter, luminescence, 24 h. Potency, µM (doses to about 9.22 µM), inactives show top-dose activation, negative = inhibition, actives largely listed as activators. 320,000 tested, 2.8% active. AID 485297; note: % of control where 0% means no effect; nearly all actives have a fitted effect of over 60% in size
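Luminescence read-out: Huh7 cells stably expressing Rab9-luciferase, treated 24 h with compound at 37 °C, then lysed with luciferase reagent for 10 min at ambient before reading.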
Active calls of the source: *; [ ] = dose if it differs, or a comment. Compounds with a hit are over-represented: about 7.3% of the library has one in this group of screens. Calls come from the whole dose curve; as a rule, active = well fitted curve in the direction sought with a large enough effect; inconclusive = small, poorly fitted or top-dose-only effect, or another doubt; inactive = no such curve, though single readings can be large; an effect the other way counts as inactive or inconclusive. Potency is the fitted concentration of half-maximal effect.

Screening O=C(/C=C/c1ccc(F)cc1)Nc1nc2ccccc2[nH]1 returned SMN2 splice enh 11µM*, FLuc modulator inconclusive, KinaseGlo FLuc 0%, ELG1 genotox inconclusive, NPC1 prom act 1.3µM* and Rab9 promoter act 0.63µM*.
`Oc1ccc(COCc2ccc(F)cc2)c2cccnc12` gave FLuc modulator inconclusive, NPC1 prom act -27% and Rab9 promoter act -16%.
Screening COc1cccc(/C=N/NC(=O)c2ccc(=O)[nH]n2)c1O returned FLuc modulator 3.4µM*, ELG1 genotox 10%, NPC1 prom act 0% and Rab9 promoter act -7%.
For COc1ccc(/C=N/Nc2cc(C)nc(-n3nc(C)cc3C)n2)cc1 the results were SMN2 splice enh -114%, FLuc modulator 17µM*, KinaseGlo FLuc -1%, ELG1 genotox -10%, NPC1 prom act -3% and Rab9 promoter act -15%.
`Cc1occc1C(=O)N/N=C/C=C/c1ccccc1[N+](=O)[O-]` gave SMN2 splice enh -11%, FLuc modulator inconclusive, KinaseGlo FLuc 0%, ELG1 genotox 6%, NPC1 prom act 2% and Rab9 promoter act -2%.
`COc1ccc2c(c1)CC[C@@H]1[C@@H]2CC[C@]2(C)[C@@H](NCCCCCCN3C(=O)C=CC3=O)CC[C@@H]12` gave SMN2 splice enh -4%.
CC(C)c1nc2ccc(C(=O)NCCCN3CCN(c4cccc(Cl)c4)CC3)cc2o1 was read as FLuc modulator 1%.
For Nc1cccc(/C=C/c2ccncc2)c1 the results were FLuc modulator 17µM*, ELG1 genotox 12%, NPC1 prom act inconclusive and Rab9 promoter act 25%.
For CC1CCc2c(sc(NC(=O)c3ccco3)c2C(=O)O)C1 (stereo not drawn) the results were FLuc modulator 7.6µM*, ELG1 genotox 10%, NPC1 prom act inconclusive and Rab9 promoter act -49%.
O=C(CC1CCCCC1)Nc1nc2ccccc2s1 was read as SMN2 splice enh 11µM*, FLuc modulator inconclusive, KinaseGlo FLuc 2%, ELG1 genotox inconclusive, NPC1 prom act 1.8µM* and Rab9 promoter act 1.6µM*.
For Clc1ccc(N2CCN(c3ncnc4c3nc3n4CCCC3)CC2)cc1 the results were FLuc modulator -8%.
COc1ccc(-c2cn3cc(C(=O)NN)ccc3n2)cc1 was read as FLuc modulator 7.6µM*, KinaseGlo FLuc -7%, ELG1 genotox inconclusive, NPC1 prom act inconclusive and Rab9 promoter act 0.32µM*.
For O=C(CSc1nnc(NC(=O)c2cccc(F)c2)s1)NCC1CCCO1 (stereo not drawn) the results were FLuc modulator 6µM*, ELG1 genotox 21%, NPC1 prom act 15% and Rab9 promoter act 23%.
`CCOc1ccccc1C1N=C(c2ccc(OC)cc2)CC(c2ccccc2O)N1` (stereo not drawn) gave FLuc modulator 19µM*, KinaseGlo FLuc 0%, ELG1 genotox inconclusive, NPC1 prom act inconclusive and Rab9 promoter act inconclusive.
For Clc1ccc(-c2cn3c(n2)CCC3)cc1 the results were SMN2 splice enh 18%, FLuc modulator 12µM*, KinaseGlo FLuc -9%, ELG1 genotox 4.1µM*, NPC1 prom act 2.2µM* and Rab9 promoter act inconclusive.
Cc1cc(/C=C2\C(=O)NN(c3ccccc3)C2=O)c(C)n1-c1ccccc1O was read as FLuc modulator 1.3µM*, ELG1 genotox inconclusive, NPC1 prom act 2.8µM* and Rab9 promoter act 2.8µM*.
Screening Cc1ccc(NC(=O)c2nnn(Cc3ccccc3)c2N)cc1C returned SMN2 splice enh 23% and FLuc modulator 0%.
For COC(=O)c1cc(-c2ccc(NC(C)=O)cc2)nc2ccccc12 the results were SMN2 splice enh -5%, FLuc modulator 12µM*, KinaseGlo FLuc 3%, ELG1 genotox -3%, NPC1 prom act -1% and Rab9 promoter act -3%.
`CC1=CC(C)(C)Nc2ccc(OC(=O)c3ccco3)cc21` gave SMN2 splice enh -16%, FLuc modulator 21µM*, KinaseGlo FLuc -5%, ELG1 genotox 23%, NPC1 prom act -3% and Rab9 promoter act 17%.
For O=C(Nc1cccc(F)c1)c1ccc(-c2ccccc2C(F)(F)F)o1 the results were SMN2 splice enh 0%, FLuc modulator inconclusive, KinaseGlo FLuc -2%, ELG1 genotox 9%, NPC1 prom act -4% and Rab9 promoter act 3%.
`Cc1ccc(SCc2nc(-c3ccccn3)no2)cc1` gave SMN2 splice enh inconclusive, FLuc modulator 4%[2.3 µM], KinaseGlo FLuc 3%, ELG1 genotox inconclusive, NPC1 prom act inconclusive and Rab9 promoter act inconclusive.
For Cc1ccc(/C=N\NC(=O)c2csnn2)cc1 the results were SMN2 splice enh -3%, FLuc modulator 3.8µM*, KinaseGlo FLuc inconclusive, ELG1 genotox inconclusive, NPC1 prom act 3.5µM* and Rab9 promoter act 2.5µM*.
For CCN(CC)c1ccc(/C=N/N2CCOCC2)cc1 the results were SMN2 splice enh 22µM*, FLuc modulator 8.5µM*, KinaseGlo FLuc 6%, ELG1 genotox 7.3µM*, NPC1 prom act 3.5µM* and Rab9 promoter act 3.2µM*.
`NC(=O)CSc1nnc(NC(=O)C23CC4CC(CC(C4)C2)C3)s1` gave FLuc modulator inconclusive, ELG1 genotox 17%, NPC1 prom act inconclusive and Rab9 promoter act 11%.
For COc1ccccc1Nc1nc(C2(C)CCC(=O)O2)cs1 (stereo not drawn) the results were SMN2 splice enh 14%, FLuc modulator 15µM*, KinaseGlo FLuc 1%, ELG1 genotox 8%, NPC1 prom act 16% and Rab9 promoter act 22%.
`O=C1CCCC/C1=N\Nc1ccc(OCc2ccccc2)cc1` gave SMN2 splice enh 5%, FLuc modulator -17%, KinaseGlo FLuc -2%, ELG1 genotox 2%, NPC1 prom act 24% and Rab9 promoter act inconclusive.
For CC1CCc2c(sc(NC(=O)c3ccc(-c4ccccc4[N+](=O)[O-])o3)c2C#N)C1 (stereo not drawn) the results were SMN2 splice enh -10%, FLuc modulator 11µM*, KinaseGlo FLuc -4%, ELG1 genotox -4%, NPC1 prom act 4% and Rab9 promoter act 14%.
For Cc1ccc2oc(C(=O)Nc3nc(-c4ccc(F)cc4)ns3)c(C)c2c1 the results were SMN2 splice enh 3% and FLuc modulator inconclusive.
CCOc1ccc(NC(=O)c2ccc3c(=O)n4nc(Nc5ccccc5C)sc4nc3c2)cc1 was read as FLuc modulator -2%.
